Measurements taken from PubChem BioAssay (NCATS).
Results filed as inconclusive are left out. Calls of active or inactive are those of the source. The call rests on the fitted dose curve; in most records, active means well fitted inhibition curve with a large enough effect; inconclusive means small, poorly fitted or top-dose-only effect; inactive means flat fitted curve, though single readings scatter.

What was measured:
Assay in all cases: qHTS profiling for inhibitors of Plasmodium falciparum proliferation (AID 504749); further: nearly all actives have a fitted effect of over 60% in size
Settings in all cases: P. falciparum in erythrocytes, SYBR Green DNA, 72 h; series mostly up to 28.7 µM
[1] = tested on: ATS95
Procedure, shortened: (§1)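 Parasite proliferation within erythrocytes, 72 h exposure. Endpoint: SYBR Green I fluorescence after overnight lysis at room temperature. Controls: 0.29 uM artemisinin, DMSO.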

[2] = tested on: C2A
Procedure, shortened: as §1

[3] = tested on: CP185
Procedure, shortened: as §1

[4] = tested on: CP191
Procedure, shortened: as §1

[5] = tested on: CP192
Procedure, shortened: as §1

[6] = tested on: CP194
Procedure, shortened: as §1

[7] = tested on: CP201
Procedure, shortened: as §1

[8] = tested on: CP203
Procedure, shortened: as §1

[9] = tested on: CP211
Procedure, shortened: as §1

[10] = tested on: CP215
Procedure, shortened: as §1

[11] = tested on: CP217
Procedure, shortened: as §1

[12] = tested on: CP237
Procedure, shortened: as §1

[13] = tested on: CP238
Procedure, shortened: as §1

[14] = tested on: CP247
Procedure, shortened: as §1

[15] = tested on: CP250
Procedure, shortened: as §1

[16] = tested on: CP252
Procedure, shortened: as §1

[17] = tested on: CP256
Procedure, shortened: as §1

[18] = tested on: CP260
Procedure, shortened: as §1

[19] = tested on: CP262
Procedure, shortened: as §1

[20] = tested on: CP265
Procedure, shortened: as §1

Measured: Potency

COc1cc(O)cc(O)c1
inactive: all assays above

Cc1c(N(C)C)c(=O)n(-c2ccccc2)n1C
not listed: [18]
inactive: all other assays above

Cc1cccc(Nc2ccccc2C(=O)O)c1C
inactive: all assays above

CC(=O)N[C@@H](Cc1ccc(O)cc1)C(=O)O
not listed: [17]
inactive: all other assays above

CC(=O)Nc1cccc(O)c1
inactive: all assays above

Cc1c(NC(C)C)c(=O)n(-c2ccccc2)n1C
inactive: all assays above

O=C(c1ccccc1)C(O)c1ccccc1 (stereo unspecified)
not listed: [14] | [15]
inactive: all other assays above

NCC1CCC(C(=O)Oc2ccc(CCC(=O)O)cc2)CC1 (stereo unspecified)
inactive: all assays above

CCN(CC)CCc1nc(-c2ccccc2)no1
not listed: [18]
inactive: all other assays above

CN1CCCN=C1COC(=O)C(O)(c1ccccc1)C1CCCCC1 (stereo unspecified)
inactive: all assays above

CCCC(O)C(CC)CO (stereo unspecified)
inactive: all assays above

Nc1ccncc1N
inactive: all assays above

CCc1cccc(CC)c1NC(=O)CN(CC(=O)O)CC(=O)O
inactive: all assays above

NS(=O)(=O)c1cc(-c2nn[nH]n2)c(NCc2cccs2)cc1Cl
inactive: all assays above

CCOc1ccc(C(=O)OCCN(CC)CC)cc1
not listed: [19]
inactive: all other assays above

O=C(O)c1ccccc1C(=O)Nc1ccc(S(=O)(=O)Nc2nccs2)cc1
not listed: [18]
inactive: all other assays above

NS(=O)(=O)c1ccc(C(=O)O)cc1
not listed: [19]
inactive: all other assays above

Cc1cc(NC(=O)C2=C(O)c3ccccc3S(=O)(=O)N2C)no1
not listed: [14]
inactive: all other assays above
